Bioassay records (PubChem)
Akt phos inh: HTS Assay for Inhibitors of Akt Phophorylation: Primary Screen; Neuro2A IGF-stimulated pAkt S473 HTRF, 20 min; stronger effect = lower value; activity change, % for hits at 50 µM; 0.32% of 360,000 active; in the data active means activity change below about -80%; inconclusive means mostly about -51% to -80%
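Single-point screen (50 µM final compound) in Neuro2A cells stimulated 20 min with 6 nM IGF at 37 deg C. After lysis, Ser473-phosphorylated Akt read by HTRF (ex 330 nm, em 615/665 nm) as the 665/615 ratio.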
FUS yeast rescue: qHTS for Suppressors of FUS Proteinopathy: Primary screen using FUS-linked yeast assay. S. cerevisiae FUS-expressing, growth rescue, OD600, 24 h. Potency, µM (doses to about 76.6 µM), actives largely listed as activators. 0.24% of 390,000 active. AID 1347120, 2019; further: nearly all actives have a fitted effect of over 55% in size
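Restored growth of FUS-toxic S. cerevisiae, read as 600 nm absorbance after 24 h at 30C in galactose medium (starting OD 0.005). Controls CP55940 and DMSO.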
Abeta rescue: qHTS for compounds that reverse cellular toxicity of Amyloid beta (A-beta) peptide in yeast: Primary Screen. 0.063% of 410,000 active. Potency, µM (highest dose often 46.1 µM), actives largely listed as activators. AID 1347071, 2019. yeast expressing A-beta42, growth rescue, OD600, 48 h; response scale: 0% DMSO, 100% iron-clioquinol control; further: nearly all actives have a fitted effect of over 55% in size
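Growth rescue measured by 600 nm absorbance after 48 h yeast culture at 30 C with compound. Values normalized between DMSO and an equimolar ferric chloride plus clioquinol control.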
TDP43 rescue: qHTS of TDP-43 Inhibitors | 1.8% of 410,000 active | Potency, µM (highest dose often 46.1 µM), hits mostly activators | TDP-43 expressing yeast growth rescue, BacTiter-Glo, 24 h | AID 652104, 2013; further: nearly all actives have a fitted effect of over 50% in size
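Yeast expressing TDP-43 (pregrown in raffinose, seeded at OD600=0.02 in galactose medium) exposed to compounds 24 hr at 30 deg C. Growth read by BacTiter-Glo luminescence; rescue of toxicity appears as increased signal.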
aSyn yeast inh: qHTS of alpha-syn Inhibitors; 0.14% of 370,000 active; Potency, µM (titrated, usually from 46.1 µM), usual class: activators; AID 652106, 2013; Yeast expressing alpha-synuclein, growth rescue, BacTiter-Glo, 24 h; further: nearly all actives have a fitted effect of over 65% in size
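Rescue of yeast growth: cells expressing toxic alpha-synuclein, induced in galactose at OD600 0.02, incubated with compound 24 h at 30 C. ATP luminescence quantified growth; inhibitors of toxicity appear as activators.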
Numbers stand for hits; - = inactive; ? = inconclusive; . = not tested or not shown; [ ] = remark or other dose. Compounds with a hit are over-represented: about 2.3% of the library has one in this group of screens. Unless noted, the call rests on the fitted dose curve; in most records, active means well fitted curve in the direction sought with a large enough effect; inconclusive means small, poorly fitted or top-dose-only effect, or another doubt; inactive means no such curve, though single readings can be large; an effect the other way counts as inactive or inconclusive.

SMILES	Akt phos inh	FUS yeast rescue	Abeta rescue	TDP43 rescue	aSyn yeast inh
Cc1nc(NC(=O)CSc2nnnn2C)sc1C	-	-	-	-	-
O=C(CSc1nnc(-c2cccs2)n1-c1ccccc1)Nc1ccccc1	-92.0%	-	-	-	-
CCCSc1cc(N2CCN(C)CC2)nc(-c2ccc(OC)cc2)n1	-88.6%	-	-	-	-
Cc1ccc(CCNC(=O)c2ccc3c(c2)N(Cc2ccccc2)C(=O)c2ccccc2S3=O)cc1 (configuration not stated)	.	-	-	-	.
O=S(=O)(NCCc1ccccc1)c1cnc(Cl)c(Br)c1	-	.	-	11µM	-
CCCCSc1nc2c(c(C(F)(F)F)c1C#N)CCC2	-	-	-	?	-
CN1C(=O)/C(=N\OC(=O)c2ccccc2Cl)c2ccccc21	-	-	-	17.8µM	-
Cc1ccccc1CS(=O)(=O)c1ncc(Cl)c(C(=O)Nc2nnc(C(C)C)s2)n1	.	-	-	11.2µM	.
Cc1cc2c(cc1C)NC(CC(=O)Nc1ccccc1SC(F)(F)F)C(=O)N2 (configuration not stated)	.	-	-	-	-
CC(C)(C)OC(=O)N1CCC(N[C@@H](Cc2c[nH]c3ccccc23)C(=O)NCCc2c[nH]c3ccccc23)(C(=O)NC2CCCCC2)CC1	.	20µM	.	.	.
Cc1ccc(S(=O)(=O)N2CCN(c3nc(-c4cncs4)nc4ccccc34)CC2)cc1	.	.	.	.	-
O=C1C(=O)c2ccc(-c3ccccc3)cc2-c2ccccc21	-	-	-	3.55µM	-
CC[n+]1c(/C=C/C=C2/N(C)c3ccccc3C2(C)C)sc2ccccc21	.	.	.	.	-
CCOc1ccc(NC(=O)c2cn3c4c(ccc(Cl)c4c2=O)OC(C)C3)cc1 (configuration not stated)	.	-	-	-	.
CN(C(=O)CSc1nc2ccc(NC(=O)c3ccccc3)cc2s1)c1ccccc1	.	-	-	-	.
CCc1ccc(NC(=O)CC2C(=O)N(c3ccc(Cl)cc3)C(=O)N2Cc2cccs2)cc1 (configuration not stated)	.	-	-	-	.
Cc1cccc(Cc2c(C)nc3c(C(=O)NCc4ccco4)cnn3c2C)c1	-	13µM	-	-	-
O=C(NCCc1ccccc1)c1cnc2sc(N3CCOCC3)nn2c1=O	.	-	-	-	.
COc1ccc(S(=O)(=O)N(C)C[C@H]2Oc3ccc(NS(=O)(=O)c4ccccc4)cc3C(=O)N([C@H](C)CO)C[C@@H]2C)cc1	-	18µM	-	-	-
Cc1cccc(N(CC(=O)Nc2c(C)n(C)n(-c3ccccc3)c2=O)S(C)(=O)=O)c1C	?	-	-	-	-
Cc1cccc(N(C)c2nc3ccccc3c3nnc(C)n23)c1	.	-	-	22µM	.
Cc1ccc(C(=O)Nc2nnc(SCc3cc(=O)c4c(C)ccc(C)c4[nH]3)s2)cc1	.	-	-	-	.
S=C(Nc1ccc2nsnc2c1)NC1CCCCC1	-	.	-	12.6µM	-
Cc1cccc(CNC(=O)CN2C(=O)CCn3nc(-c4cn(C)c5ccccc45)cc32)c1	.	?	-	-	.
COC(=O)C[C@@H]1CC[C@@H]2[C@H](COc3ccc(NC(=O)c4cccc(OC)c4)cc3C(=O)N2C)O1	.	-	.	.	.
SMILES	Akt phos inh	FUS yeast rescue	Abeta rescue	TDP43 rescue	aSyn yeast inh
COCCn1nnnc1C(c1ccc2ncccc2c1)N1CCc2ccccc21 (configuration not stated)	-	-	-	-	-
CCNC1=C(Cl)C(=O)c2ccccc2C1=O	-	-	-	13µM	-
O=[N+]([O-])c1cccc(/C=N/Nc2nccnc2Cl)c1	-83%	-	-	-	-
O=C(O)c1ccc(C2CCCCC2)cn1	-	-	-	13µM	?
COc1ccc(-c2nc3cnccn3c2Nc2ccc3c(c2)OCO3)cc1	-	28µM	-	-	-
Cc1cc(C)n2nc(SCc3ccc(F)cc3Cl)nc2n1	-	-	-	11µM	-
CC(=O)c1c(O)c2ccccc2n(C)c1=O	-	-	-	-	-
O=C(Nc1ccc(N2CCOCC2)cc1Cl)C1CCN(C(=O)OCc2ccccc2)CC1	-	-	10µM	-	-
Cc1ccc(-c2cc(N)n(-c3ccccc3)n2)cc1	-	-	-	20µM	-
Cc1cc2nc3c(nc2cc1C)C1(C(=O)O)CCC3(C)C1(C)C (configuration not stated)	-	-	-	20µM	-
COc1nc2ccccc2nc1N1CCN(Cc2ccc3c(c2)OCO3)CC1	-	-	-	14.1µM	-
COc1cccc(NC(=O)Cn2c(=O)n(CCCC(=O)NCc3ccc4c(c3)OCO4)c(=O)c3ccccc32)c1	.	-	-	-	.
CCc1ccc2oc(-c3ccc(C)c(NC(=O)COc4ccccc4Cl)c3)nc2c1	.	.	.	.	-
COc1ccc(Cn2ccnc2SCC(=O)Nc2ccc(C)cc2C)cc1	.	-	-	-	.
O=C(O)c1ccc2oc(=O)n(Cc3ccccc3)c2c1	.	-	-	-	.
CNC(=O)Cn1c(=O)c2cccn2c2ccc(F)cc21	.	-	-	-	.
COC(=O)c1cc(C)nc2c1c(=O)nc(SCc1c(C)cc(C)cc1C)n2C1CC1	.	-	-	?	.
Cc1ccc(C(=O)O/N=C(\N)c2ccc(Br)cc2)cc1C	-	-	-	?	-
O=c1c2c(n3cnnc3n1-c1ccccc1)-c1ccccc1CC21CCCCC1	-113.7%	-	-	-	-
COc1ccccc1CCNC(=O)C1CCC(=O)N(Cc2ccccc2OC)C1 (configuration not stated)	-	-	-	-	-
N/C(=N\OC(=O)c1cccc(Br)c1)c1ccccn1	-	-	-	11.2µM	-
S=C(NCCc1ccccc1)NCc1cccc(Cl)c1	-	-	15.8µM	-	-
O=C(CCc1ccccc1)N(Cc1cccnc1)c1nc2c(F)cccc2s1	.	-	-	15.8µM	.
Oc1ccc(N=Nc2ccc3c(c2)OCCO3)c2cccnc12	-	-	?	?	20µM
Cc1ccc(CSCCNC(=O)CCSc2ccccc2)cc1	-	-	-	-	-
Cc1nc(CSc2nnc(Nc3cccc(C)c3C)s2)cs1	-	.	-	7.9µM	-
O=C(O)c1cccc(S(=O)(=O)NCCc2ccccc2)c1	-	-	-	-	-
COc1ccc2c(c1)CC[C@@H]1[C@@H]2CC[C@]2(C)[C@@H](C(=O)O)C[C@@H]12	-	-	-	20µM	-
O=C(c1cc(F)cc(F)c1)N1CCC(c2nc(-c3ccc(S(=O)(=O)N4CCCC4)cc3)no2)CC1	.	-	-	-	.
